40 molecules from PubChem BioAssay (NCATS) can be followed below.

Results filed as inconclusive are left out. Calls of active or inactive are those of the source. Calls come from the whole dose curve; as a rule, active = well fitted cell-killing curve with a large enough effect; inconclusive = small, poorly fitted or top-dose-only effect, or effect the other way; inactive = no such curve, though single readings can be large or run the other way.
Potency is the fitted concentration of half-maximal effect.

This test in a line: Quantitative High-Throughput drug screen in 47 multiple myeloma cell lines against the NCATS MIPE library collection: INA6_PLB cell viability assay (AID 1918965; note: nearly all actives have a fitted effect of over 55% in size). The note with it: INA6 myeloma viability, CellTiter-Glo ATP luminescence, 48 h; series mostly up to 45.8 µM. The text has this:
PI: Beverly A. Mock Ph.D.
Laboratory of Cancer Biology and Genetics,
Center for Cancer Research, National Cancer Institute,
National Institute of Health, Bethesda, Maryland
Drug resistance and disease progression are common in multiple myeloma (MM) patients, underscoring the need for new therapeutic combinations. […] We hypothesized that effective combinations would reduce MYC expression and enhance p16 activity. […] These preclinical data identify potentially useful drug combinations for evaluation in drug-resistant MM and reveal potential mechanisms of combined drug sensitivity.
Described herein is the primary MIPE qHTS used to cherrypick compounds. Validated compounds were then further tested for potential synergistic activiy.
[1] Peat TJ, Gaikwad SM, Dubois W, Gyabaah-Kessie N, Zhang S, Gorjifard S, Phyo Z, Andres M, Hughitt VK, Simpson RM, Miller MA, Girvin AT, Taylor A, Williams D, D'Antonio N, Zhang Y, Rajagopalan A, Flietner E, Wilson K, Zhang X, Shinn P, Klumpp-Thomas C, McKnight C, Itkin Z, Chen L, Kazandijian D, Zhang J, Michalowski AM, Simmons JK, Keats J, Thomas CJ, Mock BA. Drug combinations identified by high-throughput screening promote cell cycle transition and upregulate Smad pathways in myeloma. Cancer Lett. 2023 Aug 1;568:216284. doi: 10.1016/j.canlet.2023.216284. Epub 2023 Jun 24. PMID: 37356470; PMCID: PMC10408729.
SEQUENCE No. (e.g., 1, 2, 3, etc.); […] (e.g., Cells, Incubation, Reagent, etc.); VALUE and DESCRIPTION.
1; Cells; 5 uL; white, solid bottom 1536-well Greiner assay plate.
2; Compounds; 23 nL; Kalypsis pin tool (Wako USA) equipped with a 1536-well pin head to transfer to the assay plates.
3; Incubation; 48 hours; 37C incubation.
4; Reagent;5uL; CellTiter Glo (Promega).
5; Detector; 425V; Luminescence; Viewlux PerkinElmer.
NOTES (numbers refer to Sequence numbers above)
1. The cell-based screening methods employed in this study were like those previously published. Briefly, the corresponding myeloma cell lines were screened in 1,536-well plates with 500 cells, 5-uL per well for inhibition of cell viability (assessed by measuring ATP levels with CellTiterGlo).
2. NCATS MIPE 4.0 library of approved and investigational drugs were added using the Kalypsis pin tool. Wells treated with DMSO only for 100% viability and media only wells for 0% viability were used as controls.
3. The assay plates were covered and incubated for 48 hours in a 37C, 5% CO2 incubator with controlled humidity.
4. After 48 hours, CellTilter-GloTM luminescent substrate mix (Promega) reagent was added to the assay plate and plates we incubated for 5 min at room temperature.
5. Signal was measured as median relative luminescence units on a ViewLux (PerkinElmer) multiplate reader.
[1] Heske CM, Davis MI, Baumgart JT, Wilson K, Gormally MV, Chen L, Zhang X, Ceribelli M, Duveau DY, Guha R, Ferrer M, Arnaldez FI, Ji J, Tran HL, Zhang Y, Mendoza A, Helman LJ, Thomas CJ. Matrix Screen Identifies Synergistic Combination of PARP Inhibitors and Nicotinamide Phosphoribosyltransferase (NAMPT) Inhibitors in Ewing Sarcoma. Clin Cancer Res. 2017 Dec 1;23(23):7301-7311. doi: 10.1158/1078-0432.CCR-17-1121. Epub 2017 Sep 12. PMID: 28899971; PMCID: PMC6636827.
`C=C[C@@H]1CN2CCC1C[C@@H]2[C@@H](O)c1ccnc2ccccc12` (stereo not given in full): the Potency was 23500 nM (active).
Take `COc1cccc2c1[C@]13CCN(CC4CC4)[C@H](C2)[C@]1(OC)CCC(=O)C3`: the Potency result is “inactive”.
For `NC1CC1c1ccccc1` (stereo not given), the Potency entry was “inactive”.
Under `C[C@@H]1CC[C@H]2[C@@H](C)C(=O)O[C@@H]3O[C@@]4(C)CC[C@H]1[C@]32OO4` stands 1180 nM (active).
The same measure for `CSCC[C@@H](NC(=O)[C@@H](Cc1ccccc1)NC(=O)CNC(=O)CNC(=O)[C@@H](N)Cc1ccc(O)cc1)C(=O)O`: “inactive”; for `COc1ccc(N(C(=O)Oc2c(C)cccc2C)c2ccnc(Nc3ccc(N4CCN(C)CC4)cc3)n2)c(OC)c1`: 1480 nM (active).
Regarding `COC1=C[C@@H]2[C@@H]3Cc4ccc(OC)c(O)c4[C@]2(CCN3C)CC1=O`, the Potency is 8330 nM (active).
Regarding `CC(=Cc1csc(C)n1)[C@@H]1C[C@H]2O[C@]2(C)CCC[C@H](C)[C@@H](O)[C@@H](C)C(=O)C(C)(C)[C@@H](O)CC(=O)O1`, the Potency entry was “inactive”.
In the case of `c1cc2c(cc1[C@H]1OC[C@H]3[C@H]1CO[C@H]3c1ccc3c(c1)OCO3)OCO2`, the Potency result was “inactive”.
Consider `CC(=O)O[C@@]12CO[C@H]1C[C@H](O)[C@@]1(C)C(=O)[C@H](O)C3=C(C)[C@@H](O)C[C@@](O)([C@@H](OC(=O)c4ccccc4)[C@@H]21)C3(C)C`, for which the Potency is 1480 nM (active).
The same measure for `CN1CCN(c2ccc([N+](=O)[O-])c3no[n+]([O-])c23)CC1`: 13200 nM (active); for `C[C@H]1CCCC=CC2C[C@H](O)C[C@@H]2[C@H](O)C=CC(=O)O1` (stereo not given in full): “inactive”; for `CN[C@@H]1Cc2cccc3[nH]c(=O)n(c23)C1`: “inactive”.
As to `CCN1C[C@]2(OC(=O)c3ccccc3NC(C)=O)CC[C@H](OC)[C@@]34[C@H]5CC6[C@@H](OC)C[C@](O)(C(C[C@@H]23)[C@@H]14)[C@@]5(O)[C@@H]6OC`, the Potency result was “inactive”.
In the case of `CC[C@@H](C(N)=O)N1CCCC1=O`, the Potency result is “inactive”.
In the case of `c1ccc(CCCN2CCN(CCOC(c3ccccc3)c3ccccc3)CC2)cc1`, the Potency is 20900 nM (active).
The same measure for `COCC1(CO)C(=O)C2CCN1CC2` (stereo not given): 2960 nM (active); for `C[C@@H]1CC[C@@]2(OC1)O[C@H]1C[C@H]3[C@@H]4CC=C5C[C@@H](O[C@@H]6O[C@H](CO)[C@@H](O[C@@H]7O[C@@H](C)[C@H](O)[C@@H](O)[C@@H]7O)[C@H](O)[C@@H]6O[C@@H]6O[C@@H](C)[C@H](O)[C@@H](O)[C@@H]6O)CC[C@]5(C)[C@@H]4CC[C@]3(C)[C@@H]1[C@H]2C`: 5260 nM (active).
As to `COc1cc([C@@H]2c3cc4c(cc3[C@@H](O)C3COC(=O)C32)OCO4)cc(OC)c1O` (stereo not given in full), the Potency is 41.8 nM (active).
`Cc1ccccc1-n1c(Cn2cnc3c(N)ncnc32)nc2cccc(C)c2c1=O`: the Potency is 935 nM (active).
Take `O=S(=O)(F)Cc1ccccc1`: the Potency is 1180 nM (active).
`Cc1ccccc1-n1c(Cn2ncc3c(N)ncnc32)nc2cccc(C)c2c1=O`: the Potency was 235 nM (active).
Under `CC1(N2CCC(n3c([C@@H]4CCCNC4)nc4ccccc43)CC2)CCCCCCC1` stands 14800 nM (active); under `N#C[C@H](O[C@@H]1O[C@H](CO[C@@H]2O[C@H](CO)[C@H](O)[C@H](O)[C@H]2O)[C@H](O)[C@H](O)[C@H]1O)c1ccccc1`, 13200 nM (active); under `Cc1c(C(=O)c2cccc3ccccc23)c2cccc3c2n1[C@H](CN1CCOCC1)CO3`, 23500 nM (active).
The same measure for `CC(C)(O)C(=O)Nc1ccc([N+](=O)[O-])c(C(F)(F)F)c1`: 7430 nM (active).
For `C[C@@]12OC(=O)[C@]1([C@@H](O)[C@@H]1C=CCCC1)NC(=O)[C@H]2CCCl`, the Potency is 1 nM (active).
Under `CC(C)(C)c1cc(C=C(C#N)C#N)cc(Br)c1O` stands 4180 nM (active); under `O=C1CCC[C@@H]2[C@H]3CCCN4CCC[C@@H](CN12)[C@@H]34`, “inactive”.
Under `O=c1[nH]c2ccccc2n1C1CCN(Cc2ccc(-c3[nH]c4cc5ncnc5cc4nc3-c3ccccc3)cc2)CC1` stands 1480 nM (active); under `CC(C)(C)[C@]1(O)C[C@@H]2OC(=O)C[C@@]23C(=O)O[C@@H]2OC(=O)[C@H](O)C213` (stereo not given in full), “inactive”.
As to `CC=C(C)C(=O)O[C@H]1C(C)=C2[C@@H]3OC(=O)[C@@](C)(O)[C@@]3(O)[C@@H](OC(=O)CCC)C[C@](C)(OC(C)=O)[C@@H]2[C@@H]1OC(=O)CCCCCCC`, the Potency was 93.5 nM (active).
With `O=C(Nc1ccncc1)C(=O)c1cn(Cc2ccc(Cl)cc2)c2ccccc12`, the Potency was 13.2 nM (active).
In the case of `C=C1C[C@H]2[C@H]3CCC(=O)[C@@]3(C)CC[C@@H]2[C@@]2(C)C=CC(=O)C=C12`, the Potency is 20900 nM (active).
With `CC[C@H]1C=CC=CC[C@@H](C)[C@H](O)[C@@](C)(O)C(=O)[C@@H](C)[C@H](O)[C@@H](C)C(=O)[C@@H](C)[C@H](O)[C@@H](C)C=CC(=O)O[C@@H]2[C@@H](C)[C@H](CC1)O[C@]1(CC[C@H](C)[C@H](C[C@@H](C)O)O1)[C@H]2C`, the Potency was 13.2 nM (active).
In the case of `CN(C)[C@@H]1C(=O)C(C(N)=O)=C(O)[C@@]2(O)C(=O)C3=C(O)c4c(O)cccc4[C@@](C)(O)[C@H]3[C@H](O)[C@@H]12`, the Potency entry is “inactive”.
Under `COc1ccc2c(c1)[C@]13CCCCC1C(C2)N(C)CC3` (stereo not given in full) stands “inactive”; under `C[C@H]([C@H](O)CCC(C)(C)O)[C@H]1CC[C@@]2(O)C3=CC(=O)[C@@H]4C[C@@H](O)[C@@H](O)C[C@]4(C)[C@@H]3CC[C@]12C`, “inactive”.
In the case of `CC(=O)N(C)c1cccc(-c2ccnc3c(C(=O)c4cccs4)cnn23)c1`, the Potency was 14800 nM (active).
As to `Clc1ccccc1C(c1ccccc1)(c1ccccc1)n1cccn1`, the Potency entry was “inactive”.
